# According to PubChem BioAssay (Tox21):
# Where “and” joins values, the source holds several entries; their conditions need not be identical. Equal entries are not always repeated. A number with no mark means an inactive call. Results filed as inconclusive are left out. Where a call stands in place of a potency, no number is given. Calls of active or inactive are those of the source. Unless noted, calls come from the whole dose curve; as a rule, active = well fitted curve in the direction sought with a large enough effect in the repeat runs; inconclusive = weak or mixed curves; inactive = no such curve, though single readings can be large; an effect the other way counts as inactive or inconclusive.
# Experiments:
# [1] = qHTS assay for small molecules that induce genotoxicity in human embryonic kidney cells expressing luciferase-tagged ATAD5 (AID 651632); note: nearly all actives have a fitted effect of over 15% in size
# Summary of the method: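 Quantitative HTS in HEK293T expressing luciferase-tagged ATAD5, whose levels rise upon DNA damage. Exposure ran 16 hr at 37C and 5% CO2, with luminescence read 30 min after Amplite addition at room temperature.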
# [2] = qHTS assay for small molecule agonists of the p53 signaling pathway - cell viability (AID 651633; calls by dose curve; note: nearly all actives have a fitted effect of over 30% in size; note: potency is the fitted concentration of half-maximal effect)
# Summary of the method: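 p53RE-bla cells, seeded at 4,000 per well and rested 5 h at 37 C/5% CO2, received compounds in DMSO for 16 h at 37 C. CellTiter-Glo was then added, and luminescence was read after 30 min at room temperature to gauge cytotoxicity.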
# [3] = qHTS assay for small molecules that induce genotoxicity in human embryonic kidney cells expressing luciferase-tagged ATAD5 - cell viability (AID 651634; calls by dose curve; note: nearly all actives have a fitted effect of over 25% in size)
# Summary of the method: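 After 15.5 hr incubation with compound at 37C, 5% CO2, HEK293T ATAD5-luciferase cells received CellTiter-Fluor reagent; fluorescence intensity was quantified following 30 min at 37C.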
# [4] = qHTS assay for small molecule disruptors of the mitochondrial membrane potential - cell viability (AID 720634; calls by dose curve; note: nearly all actives have a fitted effect of over 20% in size; note: potency is the fitted concentration of half-maximal effect)
# Summary of the method: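 ATP-based luminescent viability readout (CellTiter-Glo, 30 min, room temperature) in HepG2 cells multiplexed with the m-MPI membrane potential dye; compound exposure lasted 1 hr at 37 C.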
# [5] = qHTS assay to test for compound auto fluorescence at 590 nm (red) in HepG2 cells (AID 720674)
# Summary of the method: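 Rose Bengal sodium served as the red fluorophore standard. HepG2 monolayers (overnight attachment, MEM with 10% FBS) were exposed to test compounds for 1 hr at 37 C and read at Ex 540/Em 590 nm.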
# [6] = qHTS assay to test for compound auto fluorescence at 535 nm (green) in HepG2 cells (AID 720675)
# [7] = qHTS assay to test for compound auto fluorescence at 460 nm (blue) in HEK293 cells (AID 720678)
# Summary of the method: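 After cell attachment (4-5 hr, 37C), compounds were pinned onto HEK293 monolayers in 10% dialyzed FBS medium. The blue channel (405/460 nm) was read following overnight culture. Equivalency was calculated against triamterene.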
# [8] = qHTS assay to test for compound auto fluorescence at 590 nm (red) in HEK293 cells (AID 720679)
# Summary of the method: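 Plates of HEK293 cells (10% dialyzed FBS) are treated with 23 nL compound or DMSO vehicle after a 4-5 hr attachment period, incubated overnight at 37C, and read for red fluorescence at 540/590nm.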
# [9] = qHTS assay to test for compound auto fluorescence at 535 nm (green) in HEK293 cells (AID 720680)
# [10] = qHTS assay to test for compound auto fluorescence at 460 nm (blue) in HEK293 cell free culture (AID 720681)
# Summary of the method: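 Test compounds were pinned into cell-free culture medium (DMEM with 10% FBS) and fluorescence was read directly at Ex/Em 405/460 nm. Signals were expressed as fluorescence equivalents of triamterene, with DMSO vehicle as control.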
# [11] = qHTS assay to test for compound auto fluorescence at 535 nm (green) in HEK293 cell free culture (AID 720682)
# Summary of the method: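 Steps: dispense DMEM/10% FBS into empty wells; pin in compound or DMSO; measure fluorescence at 485/535 nm. Values are fluorescein equivalents.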
# [12] = qHTS assay to test for compound auto fluorescence at 590 nm (red) in HEK293 cell free culture (AID 720683)
# Summary of the method: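 Tox21 10K library compounds were pinned into cell-free DMEM with 10% FBS and fluorescence was read at excitation 540 nm. Activity is expressed as Rose Bengal sodium equivalency.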
# [13] = qHTS assay to test for compound auto fluorescence at 590 nm (red) in HepG2 cell free culture (AID 720684)
# Summary of the method: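 Ex 540 / Em 590 nm read of compound in cell-free MEM (10% FBS). Rose Bengal sodium reference.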
# [14] = qHTS assay to test for compound auto fluorescence at 460 nm (blue) in HepG2 cell free culture (AID 720685)
# Summary of the method: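 Cell-free plates of MEM plus 10% FBS received 23 nL compound or DMSO vehicle; blue-channel (405/460 nm) intensity scored against triamterene as reference fluorophore.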
# [15] = qHTS assay to test for compound auto fluorescence at 535 nm (green) in HepG2 cell free culture (AID 720686)
# [16] = qHTS assay to test for compound auto fluorescence at 460 nm (blue) in HepG2 cells (AID 720687)
# Summary of the method: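 Cells (2,000/well in MEM with 10% FBS) attached overnight at 37 C, then were exposed to compound or DMSO for 1 hr at 37 C, 5% CO2. Fluorescence read at Ex/Em 405/460 nm, expressed as triamterene-equivalent signal.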
# [17] = qHTS assay for small molecule disruptors of the mitochondrial membrane potential (AID 720635); note: potency is the fitted concentration of half-maximal effect
# Summary of the method: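 HepG2 cells (2,000/well) attached overnight at 37C, then took compound for 1 hr at 37C, 5% CO2. Mito-MPS dye was added for 30 min; fluorescence was read at 490/535 nm (monomers) and 540/590 nm (aggregates).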
# [18] = biological target: Glucocorticoid receptor (Homo sapiens) (UniProt P04150); assay: qHTS assay to identify small molecule agonists of the glucocorticoid receptor (GR) signaling pathway (AID 720691; active = well fitted activation curve with a large enough effect in the signal ratio in the repeat runs, not every such curve was filed as active; the % refers to the signal ratio); conditions: GR-bla HeLa, beta-lactamase reporter ratio, 18 h; activation: at 62.4 µM (top of the series)
# Summary of the method: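 Cells: GR-bla HeLa, endogenous GR with stably integrated GRE-beta-lactamase reporter. Treatment 18 h, 37 C, compounds delivered in DMSO. Detection via LiveBLAzer B/G FRET substrate, 2 h RT, fluorescence intensity.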
# [19] = biological target: Glucocorticoid receptor (Homo sapiens) (UniProt P04150); assay: qHTS assay to identify small molecule antagonists of the glucocorticoid receptor (GR) signaling pathway (AID 720692; active = well fitted inhibition curve with a large enough effect in the signal ratio in the repeat runs, not every such curve was filed as active; the % refers to the signal ratio; note: potency is the fitted concentration of half-maximal effect)
# Summary of the method: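 Quantitative HTS in antagonist format: HeLa cells expressing endogenous GR and a stably integrated GRE-bla reporter, stimulated with 5 nM dexamethasone (final) alongside test compounds for 18 h.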
# Sequence of Glucocorticoid receptor (Homo sapiens) (P04150 whole entry, looked up): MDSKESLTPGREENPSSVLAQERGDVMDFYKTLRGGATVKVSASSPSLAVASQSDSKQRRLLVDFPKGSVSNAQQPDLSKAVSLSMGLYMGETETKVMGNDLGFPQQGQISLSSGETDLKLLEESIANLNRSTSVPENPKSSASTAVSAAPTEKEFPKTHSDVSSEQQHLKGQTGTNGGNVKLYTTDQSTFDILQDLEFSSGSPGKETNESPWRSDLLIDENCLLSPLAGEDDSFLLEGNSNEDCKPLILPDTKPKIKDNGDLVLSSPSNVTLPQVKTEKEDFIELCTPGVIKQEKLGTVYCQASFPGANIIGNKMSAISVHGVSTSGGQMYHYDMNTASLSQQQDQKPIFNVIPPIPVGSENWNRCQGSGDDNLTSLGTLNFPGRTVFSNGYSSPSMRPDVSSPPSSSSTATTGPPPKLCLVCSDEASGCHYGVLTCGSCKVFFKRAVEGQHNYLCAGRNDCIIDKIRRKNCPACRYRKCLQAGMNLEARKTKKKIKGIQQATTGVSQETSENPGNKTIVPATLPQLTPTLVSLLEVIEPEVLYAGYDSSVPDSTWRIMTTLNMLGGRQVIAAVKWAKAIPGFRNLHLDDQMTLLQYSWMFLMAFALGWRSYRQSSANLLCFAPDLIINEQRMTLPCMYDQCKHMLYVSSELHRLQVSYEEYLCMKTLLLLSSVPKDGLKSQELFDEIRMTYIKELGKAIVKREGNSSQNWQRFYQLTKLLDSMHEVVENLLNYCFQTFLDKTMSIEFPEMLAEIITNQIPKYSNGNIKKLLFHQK
smiles,measurement,setting,value
Cc1cccc(C)c1NC(=O)CN1CCN(CCCC(c2ccc(F)cc2)c2ccc(F)cc2)CC1,Potency,[1],inactive
same,Potency,[2],inactive
same,Potency,[3],inactive
same,Potency,[4],inactive
same,"fluorescence, relative to Rose Bengal",[5],-0.479% [at 18.6 µM]
same,"fluorescence, % of fluorescein control",[6],0.0022% [at 18.6 µM]
same,"fluorescence, % of triamterene",[7],0.0374% [at 18.6 µM]
same,"fluorescence, % of fluorescent control",[8],0.0665% [at 18.6 µM]
same,"fluorescence, % of fluorescein",[9],0.0034% [at 18.6 µM]
same,"fluorescence, % of fluorescent control",[10],-0.178% [at 18.6 µM]
same,activity change,[11],"0.0074% [at 18.6 µM, hits give high values]"
same,"fluorescence, % of fluorescent control",[12],-0.297% [at 18.6 µM]
same,"fluorescence, % of Rose Bengal",[13],-0.0617% [at 18.6 µM]
same,"fluorescence, % of fluorescent control",[14],-0.0263% [at 18.6 µM]
same,"fluorescence, % of fluorescein control",[15],0.0052% [at 18.6 µM]
same,"fluorescence, % of fluorescent control",[16],-0.0418% [at 18.6 µM]
CN1CCN(C2Cc3ccccc3Sc3ccc(Cl)cc32)CC1 (stereo not drawn),Potency,[1],inactive
same,Potency,[2],29.8 µM (active)
same,Potency,[3],inactive
same,Potency,[4],inactive
same,Potency,[5],inactive
same,Potency,[6],inactive
same,Potency,[7],inactive
same,Potency,[8],inactive
same,Potency,[9],inactive
same,Potency,[10],inactive
same,Potency,[11],inactive
same,Potency,[12],inactive
same,Potency,[13],inactive
same,Potency,[14],inactive
same,Potency,[15],inactive
same,Potency,[16],inactive
Cc1ccc(N)cc1O,Potency,[1],inactive
same,Potency,[2],inactive
same,Potency,[3],inactive
same,Potency,[4],inactive
same,Potency,[17],17.2 µM (active)
same,Potency,[5],inactive
same,Potency,[6],inactive
same,Potency,[8],inactive
same,Potency,[9],inactive
same,Potency,[11],inactive
same,Potency,[12],inactive
same,Potency,[13],inactive
same,Potency,[14],inactive
same,Potency,[15],inactive
same,Potency,[16],inactive
same,Potency,[18],inactive
CCCCC(CC)COC(=O)c1ccc(O)cc1 (stereo not drawn),Potency,[1],inactive
same,Potency,[2],54.3 µM (active)
same,Potency,[3],inactive
same,Potency,[4],8.6 µM (active) and 24.3 µM (active)
same,Potency,[17],5.43 µM (active) and 6.11 µM (active)
same,Potency,[5],inactive
same,Potency,[6],inactive
same,Potency,[7],inactive
same,Potency,[8],inactive
same,Potency,[9],inactive
same,Potency,[11],inactive
same,Potency,[12],inactive
same,Potency,[13],inactive
same,Potency,[14],inactive
same,Potency,[15],inactive
same,Potency,[16],inactive
CCN(CC)CCSC(=O)C(c1ccccc1)c1ccccc1,Potency,[1],inactive
same,Potency,[2],inactive
same,Potency,[3],inactive
same,Potency,[4],inactive
same,Potency,[5],inactive
same,Potency,[6],inactive
same,Potency,[7],inactive
same,Potency,[8],inactive
same,Potency,[9],inactive
same,Potency,[10],inactive
same,Potency,[11],inactive
same,Potency,[12],inactive
same,Potency,[13],inactive
same,Potency,[14],inactive
same,Potency,[15],inactive
same,Potency,[16],inactive
same,Potency,[18],inactive
same,Potency,[19],19 µM (active) and 10.7 µM (active)
CCCCN(CCCC)CCC(O)c1cc2c(Cl)cc(Cl)cc2c2cc(C(F)(F)F)ccc12 (stereo not drawn),Potency,[1],inactive
same,Potency,[2],inactive
same,Potency,[3],inactive
same,Potency,[4],inactive
same,"fluorescence, relative to Rose Bengal",[5],0.511% [at 18.6 µM]
same,"fluorescence, % of fluorescein control",[6],0.0229% [at 18.6 µM]
same,"fluorescence, % of triamterene",[7],-0.234% [at 18.6 µM]
same,"fluorescence, % of fluorescent control",[8],0.217% [at 18.6 µM]
same,"fluorescence, % of fluorescent control",[10],-0.0401% [at 18.6 µM]
same,activity change,[11],"-0.0209% [at 18.6 µM, hits give high values]"
same,"fluorescence, % of fluorescent control",[12],0.212% [at 18.6 µM]
same,"fluorescence, % of Rose Bengal",[13],0.0098% [at 18.6 µM]
same,"fluorescence, % of fluorescent control",[14],-0.0142% [at 18.6 µM]
same,"fluorescence, % of fluorescein control",[15],-0.0465% [at 18.6 µM]
same,"fluorescence, % of fluorescent control",[16],0.0481% [at 18.6 µM]
same,Potency,[18],inactive
